# Reference: PubChem BioAssay (NCATS)
# Results filed as inconclusive are left out. Entries that show only a call come without a potency. Calls of active or inactive are those of the source. Calls come from the whole dose curve; as a rule, active = well fitted inhibition curve with a large enough effect; inconclusive = small, poorly fitted or top-dose-only effect; inactive = no such curve, though single readings can be large or run the other way.
# Biological target: Papain (Carica papaya) (UniProt P00784)
# Test: Primary qHTS assay for inhibitors of the protease papain (AID 1645873);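 note: papain turnover of Z-FR-AMC read as the AMC fluorescence gain over 10 min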
# Settings: papain Z-FR-AMC cleavage, AMC fluorescence; series mostly up to 49.8 µM
# Papain (Carica papaya), sequence (P00784 whole entry, looked up): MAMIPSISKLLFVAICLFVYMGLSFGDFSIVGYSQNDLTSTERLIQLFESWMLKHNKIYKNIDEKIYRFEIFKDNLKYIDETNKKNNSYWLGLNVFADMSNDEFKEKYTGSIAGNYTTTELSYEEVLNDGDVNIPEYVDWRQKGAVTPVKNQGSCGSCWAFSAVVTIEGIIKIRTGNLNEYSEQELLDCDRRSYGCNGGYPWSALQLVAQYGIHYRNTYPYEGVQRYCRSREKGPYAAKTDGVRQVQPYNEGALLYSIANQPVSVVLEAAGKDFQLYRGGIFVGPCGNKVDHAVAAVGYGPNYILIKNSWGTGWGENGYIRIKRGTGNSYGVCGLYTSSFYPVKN
row,SMILES,Potency
1,OCC1O[C@H](O)C(Cl)C(O)C1O (some centres not stated),inactive
2,NC[C@@H]1O[C@H](C23CC4CC(CC(C4)C2)C3)Cc2c1ccc(O)c2O,inactive
3,COCCOc1cc2nc[nH]c(=O)c2cc1OCCOC,inactive
4,CC1(C)CCC=[N+]1[O-],inactive
5,CO[C@H]1O[C@@H]2O[C@]3(C)CC[C@@H]4[C@@H](C)CC[C@H]([C@H]1C)[C@]24OO3,inactive
6,O=c1[nH]c2cc(C(F)(F)F)ccc2n1-c1cc(C(F)(F)F)ccc1O,inactive
7,c1ccc(-c2ccccn2)nc1,inactive
8,O=C(O)CC1CCCc2ccccc2C1O (configuration not stated),inactive
9,CN(C)c1ccc(/C=C2\C(=O)Nc3ccccc32)cc1,inactive
10,Fc1cccc(/C=N/N=C/c2cccc(F)c2)c1,inactive
11,Cc1cc2c(cc1Cl)N(C(=O)Nc1ccc(Oc3cccnc3C)nc1)CC2,inactive
12,O=C(c1ccc(Cl)cc1)N1CCN(c2ccc([N+](=O)[O-])c3ncccc23)CC1,inactive
13,CNCC[C@H](Oc1ccc(C(F)(F)F)cc1)c1ccccc1,inactive
14,O=C(Nc1ccccc1)c1cc([N+](=O)[O-])ccc1Cl,inactive
15,NC(=O)C(=O)O,inactive
16,CC(C)NC[C@H](O)COc1cccc2[nH]ccc12,inactive
17,COc1cc(SC)ccc1C(=O)N1CCC(Cc2ccccc2)CC1,inactive
18,CC(C)Cc1ccc([C@H](C)C(=O)O)cc1,inactive
19,NCCCS(=O)(=O)O,inactive

row,SMILES,Potency
1,Cc1cn([C@H]2CC(N=[N+]=[N-])[C@@H](CO)O2)c(=O)[nH]c1=O (some centres not stated),inactive
2,N[C@H](CCCP(=O)(O)O)C(=O)O,inactive
3,CC(C)(NS(=O)(=O)c1ccc(Oc2ccc(F)cc2)cc1)C(=O)NO,inactive
4,OC[C@H]1O[C@@H](n2cnc3c(NC4CCCC4)ncnc32)[C@H](O)[C@@H]1O,inactive
5,Nc1ccn([C@H]2O[C@H](CO)[C@@H](O)C2(F)F)c(=O)n1,inactive
6,O=P(O)(O)C(Cl)(Cl)P(=O)(O)O,inactive
7,CCCCCCCC/C=C\CCCCCCCC(=O)NCCO,inactive
8,CCCCCCCCCCCCCCCC(=O)OC(CC(=O)O)C[N+](C)(C)C (configuration not stated),inactive
9,C[N+](C)(C)CCOP(=O)(O)OP(=O)([O-])OC[C@H]1O[C@@H](n2ccc(N)nc2=O)[C@H](O)[C@@H]1O,inactive
10,CC(=O)/C=C1\C(=O)N(C)c2ccccc21,inactive
11,NCCSSCCN,inactive
12,CN1CCc2ccccc2Cc2[nH]c3ccccc3c2CC1,inactive
13,CNC(=O)[C@H]1O[C@@H](n2cnc3c(NCc4cccc(I)c4)ncnc32)[C@H](O)[C@@H]1O,inactive
14,CN1[C@@H](CC(=O)c2ccccc2)CCC[C@H]1C[C@H](O)c1ccccc1,inactive
15,Nc1nc(Nc2ccccc2)nc2c1ncn2[C@@H]1O[C@H](CO)[C@@H](O)[C@H]1O,inactive
16,CCCCCCCCc1ccc(-c2ccc(C(=O)O)cc2)cc1,inactive
17,CSc1nc(N)c2ncn([C@@H]3O[C@H](COP(=O)(O)OP(=O)(O)OP(=O)(O)O)[C@@H](O)[C@H]3O)c2n1,inactive
18,NC(N)=NC(=O)c1nc(Cl)c(N2CCCCCC2)nc1N,inactive
